# Screening data deposited in PubChem by National Center for Advancing Translational Sciences (NCATS).
# The list is not random: actives were taken first. Their share in the collection is about 12%.
# HP1b chromo inh – blocks HP1-beta chromodomain binding to methylated histone tails | P83916 | AlphaScreen HP1-beta / biotin-H3K9me3 peptide binding | Potency, µM (titrated, usually from 114 µM), for inactives: top-dose activity change, negative = inhibition, most hits filed as inhibitors | 390,000 tested, 0.56% active | AID 540317; also: potency is read from the fitted curve at half-maximal effect; nearly all actives have a fitted effect of over 70% in size
# Target sequence (P83916 whole entry, looked up): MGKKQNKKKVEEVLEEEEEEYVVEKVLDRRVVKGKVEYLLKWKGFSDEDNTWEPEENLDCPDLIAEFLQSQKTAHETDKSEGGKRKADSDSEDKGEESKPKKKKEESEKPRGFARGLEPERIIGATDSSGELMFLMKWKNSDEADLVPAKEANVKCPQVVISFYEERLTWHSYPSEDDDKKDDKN
#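 HP1-beta protein (50 nM final) preincubated 30 min at room temperature with biotinylated H3(1-18)K9me3 peptide (50 nM) in PBS pH 7.4, 0.01% Tween-20, then compound added for 30 min. AlphaScreen streptavidin donor/nickel chelate acceptor beads (10 ug/mL final), 30 min dark, luminescence read.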
# L3MBTL1 inh – L3MBTL1 (human) inhibition. 230,000 tested, 0.66% active. AID 485360. AlphaScreen L3MBTL1–H3K9me1 peptide binding. Potency, µM (doses to about 57.1 µM), inactives show at the top dose activity, negative = inhibition, actives largely listed as inhibitors; also: potency is read from the fitted curve at half-maximal effect; % is scaled to controls: 0 for no effect and ±100 for the full control effect; nearly all actives have a fitted effect of over 60% in size
#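 AlphaScreen assay: L3MBTL1 (50 nM final) was preincubated 30 min at room temperature with biotinylated H3(1-15)K9me1 peptide (75 nM final), then 30 min with library compounds; streptavidin donor and nickel chelate acceptor beads (10 ug/mL final) added, 30 min dark.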
# Sfp inh – blocks B. subtilis Sfp PPTase activity | Q9F4F7 | Biochemical Sfp PPTase activity, qHTS | Potency, µM, inactives show largest response in the series, negative = inhibition, most hits filed as inhibitors | 310,000 tested, 3.5% active | AID 1490;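 also: the enzyme is Sfp with the accession as filed and its product quenches rhodamine fluorescence; potency is read from the fitted curve at half-maximal effect; 0% = enzyme reaction without inhibitor and -100% = no enzyme wells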
#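 Buffer: 50 mM Hepes-Na pH 7.6, 10 mM MgCl2, 0.01% Nonidet P-40, 0.01% BSA. Enzyme 15 nM, pre-exposed to compound 15 min; substrates then added and fluorescence change tracked over 30 min.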
# BAZ2B inh – inhibitors of human BAZ2B bromodomain. Potency, µM (top dose mostly 114 µM), inactives show top-dose activity change, negative = inhibition, most hits filed as inhibitors. AID 504333. AlphaScreen BAZ2B-H3K14Ac peptide displacement. 360,000 tested, 4.4% active. Q9UIF8; also: potency is read from the fitted curve at half-maximal effect; % is scaled to controls: 0 for no effect and ±100 for the full control effect; nearly all actives have a fitted effect of over 60% in size
#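 AlphaScreen displacement: compounds (up to 110uM) incubated 30 min at room temperature with a preformed 50 nM BAZ2B/50 nM biotinylated H3K14Ac peptide complex in PBS pH 7.4 with Tween-20. Donor and acceptor beads at 10 ug/mL final added, 20 min light-protected before reading.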
# G9a inh – G9a (human) methyltransferase inhibition; 350,000 tested, 8.8% active; Q96KQ7; Potency, µM (highest dose often 102 µM), inactives show at the top dose activity, negative = inhibition, usual class: inhibitors; G9a H3K9 monomethylation, AlphaScreen, 2 h; also: potency is read from the fitted curve at half-maximal effect; % is scaled to controls: 0 for no effect and ±100 for the full control effect; nearly all actives have a fitted effect of over 75% in size
# Target sequence (Q96KQ7 913-1193 limits assumed): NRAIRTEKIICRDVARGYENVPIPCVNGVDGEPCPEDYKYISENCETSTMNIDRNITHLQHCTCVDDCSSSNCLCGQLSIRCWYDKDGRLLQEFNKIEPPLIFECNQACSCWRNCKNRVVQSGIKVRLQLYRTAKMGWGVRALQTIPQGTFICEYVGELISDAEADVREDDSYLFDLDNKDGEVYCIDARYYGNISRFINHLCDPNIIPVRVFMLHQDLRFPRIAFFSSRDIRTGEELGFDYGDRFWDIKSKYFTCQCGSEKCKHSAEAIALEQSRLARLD
#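 Readings reflect AlphaScreen signal from monomethyl-H3K9 antibody detection. HMT at 20 nM; substrate b-H3K9 500 nM; cofactor SAM 20 uM; 2 h RT reaction; compounds tested as titrations in qHTS with 15 min preincubation.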
# JMJD2A Tudor inh – blocks the human JMJD2A Tudor domain | AlphaScreen JMJD2A-Tudor / H3K4me3 peptide binding | AID 504339 | Potency, µM (doses to about 114 µM), for inactives: at the highest dose activity change, negative = inhibition, usual class: inhibitors | 390,000 tested, 4.4% active; also: potency is read from the fitted curve at half-maximal effect; % is scaled to controls: 0 for no effect and ±100 for the full control effect; nearly all actives have a fitted effect of over 50% in size
# Sfp PPTase conf – confirmation of Bacillus subtilis Sfp PPTase inhibitors. shares compounds with Sfp inh. Sfp PPTase enzymatic assay, qHTS titration. Potency, µM (titrated, usually from 114 µM), inactives show at the highest dose activity change, negative = inhibition, actives largely listed as inhibitors. 380 tested, 79% active. AID 2701;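 also: potency is read from the fitted curve at half-maximal effect; plate controls were uninhibited Sfp reaction for no effect and no enzyme control for full effect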
# Target sequence (Q9F4F7 whole entry, looked up): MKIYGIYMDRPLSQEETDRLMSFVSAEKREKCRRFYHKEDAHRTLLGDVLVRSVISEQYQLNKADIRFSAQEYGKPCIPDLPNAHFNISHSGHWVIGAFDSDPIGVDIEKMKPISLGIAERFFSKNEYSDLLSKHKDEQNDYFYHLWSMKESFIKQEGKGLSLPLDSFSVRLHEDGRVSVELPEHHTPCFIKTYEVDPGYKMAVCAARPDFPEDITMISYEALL
# Sfp gel assay – Inhibits Bacillus subtilis Sfp phosphopantetheinyl transferase. 210 tested, 20% active. Potency, µM, actives largely listed as inhibitors. AID 2707. purified Sfp, gel-based phosphopantetheinylation read-out. shares compounds with Sfp inh;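 active = potency below 100 µM; inconclusive = dose-dependent response but potency above 100 µM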;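 also: band intensities scaled against SCH202676 control wells before curve fitting; potency is an IC50 for inhibitors of Sfp transfer activity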
# An asterisk follows results filed as active; i = inactive; ? = inconclusive; · = no result shown; ! = not active in a repeat; [ ] = another dose, or the depositor's remark. Unless noted, calls follow the shape of the dose curve; as a rule, active = well fitted curve in the direction sought with a large enough effect; inconclusive = small, poorly fitted or top-dose-only effect, or another doubt; inactive = no such curve, though single readings can be large; an effect the other way counts as inactive or inconclusive.
SMILES,HP1b chromo inh,L3MBTL1 inh,Sfp inh,BAZ2B inh,G9a inh,JMJD2A Tudor inh,Sfp PPTase conf,Sfp gel assay
CO/N=C(/C(=O)N[C@@H]1C(=O)N2C(C(=O)O)=C(CSC(=O)c3ccco3)CSC12)c1csc(N)n1 (stereo not given in full),·,·,56µM*,·,?,·,47µM*,6.2µM*
Cn1cnc(S(=O)(=O)N2CCCC(C(=O)NCc3ccc(Cl)cc3)C2)c1 (stereo not given),19%,·,·,-7%,17%[59 µM],-2%,·,·
COc1cc(-c2nc(CN3CCN(C(=O)c4ccco4)CC3)c(C)o2)ccc1F,22%,·,8%,?,-5%,-31%,·,·
Cc1ccc(Cn2c(=S)[nH]c3ccc(N4CCOCC4)cc3c2=O)o1,?,-9%[11.4 µM],2.5µM*,?,?,22µM*,2.6µM*,·
CN(C)CCCSc1nc2ccccc2s1,?,-10%,35µM*,?,14µM*,-33%,?,·
COc1ccc(-c2cc(C(=O)Nc3c(C(=O)c4ccc(C)cc4)oc4ccccc34)no2)cc1,14%,·,·,1%,0%[59 µM],-7%,·,·
O=C(CC(Nc1ccccc1)C(=O)O)c1ccccc1 (stereo not given),38%,-4%,16µM*,-31%,?,-15%,42µM*,i
COC(=O)c1ccc(CNC(=O)COC(=O)c2cccs2)cc1,21%,4%,·,·,·,-9%,·,·
COc1ccc(-c2cc(C(=O)OC(C)C(=O)Nc3c(C)n(C)n(-c4ccccc4)c3=O)c3ccccc3n2)cc1 (stereo not given),-5%,14%,13%,-2%,22%[59 µM],-8%,·,·
CC(OC(=O)c1cccc(S(=O)(=O)N2CCN(C)CC2)c1)C(=O)Nc1ccc(C(N)=O)cc1 (stereo not given),-14%,3%,·,0%,12%[59 µM],-19%,·,·
Cc1ccc(-c2cc(C(=O)NCc3ccco3)c3ccccc3n2)s1,23%,-9%,2.8µM*,?,50µM*,-32%,47µM*,?
Cn1c(/N=C/c2c(O)ccc3ccccc23)nc2ccccc21,?,35µM*,0.89µM*,56µM*,1.8µM*,40µM*,-9%,·
O=C(Cc1ccccc1Nc1c(Cl)cccc1Cl)OCO/N=[N+](\[O-])N1CCCC1,-8%,·,22µM*,·,·,?,26µM*,?
CCn1c(CCCOc2ccc(Cl)cc2Cl)n[nH]c1=S,34%,-13%,-15%,-30%,?,-23%,·,·
CC(C)(C)c1ccc(C(=O)CCCN2CCC(OC(c3ccccc3)c3ccccc3)CC2)cc1,·,·,50µM*,·,3%[59 µM],·,47µM*,i
COc1ccccc1C(=O)NNC(=O)C(=O)Nc1ccc(C)cc1,18%,·,25%,-2%,10%,-7%,·,·
Cc1nnc(N2CCN(c3cccc(Cl)c3)CC2)c2c1nnn2Cc1ccc(F)cc1,46%,·,·,-1%,0%[59 µM],-19%,·,·
Cc1occc1C(=O)N/N=C/c1c(O)ccc2ccccc12,38%,·,8%,19%,44%,-18%,·,·
CCc1nnc(NC(=O)C2CCN(C(=O)c3ccco3)CC2)s1,-3%,·,5%,-11%,?,-13%,·,·
O=C(/C=C/c1ccc(Br)o1)NCc1ccccc1,12%,-16%,6.3µM*,?,·,?,17µM*,i
CCOc1cc(CNc2ccc(N(C)C)cc2)cc(Br)c1OCC(=O)NC(C)(C)C,14µM*,?,3.5µM*,14µM*,5µM*,40µM*,?,?
Cc1ccc(Nc2cc(C)nc(NCc3ccccc3)n2)cc1,-13%,-8%,13µM*,-9%,2%[59 µM],-30%,30µM*,i
N=c1c2c3c(sc2ncn1Cc1ccco1)CCCCC3,5%,0%,13µM*,12%,21%[59 µM],-16%,-7%,i
CC(=O)C1=C(C)NC(SCC(=O)c2ccc(F)cc2)=C(C#N)C1c1ccco1 (stereo not given),35%,-3%,?,-5%,?,-24%,·,·
C[C@@H]1CN=C2N(CCNC(=O)CCC3CCCCC3)[C@H](Cc3ccc(O)cc3)CN21,-10%,3%,16µM*,-28%,3%[12.7 µM],50µM*,?,·
SMILES,HP1b chromo inh,L3MBTL1 inh,Sfp inh,BAZ2B inh,G9a inh,JMJD2A Tudor inh,Sfp PPTase conf,Sfp gel assay
Nc1nnc2c(n1)CCCC2,21%,?,45µM*,50µM*,?,22µM*,53µM*,6.2µM*
Cc1ccc(-c2cnc(-c3ccncc3)o2)cc1,38%,·,56µM*,1%,?,-9%[57.1 µM],3%,i
COc1cccc(NC(=O)Nc2cccs2)c1,10%,-20%,11µM*,8%,10µM*,-18%,30µM*,i
O=C(Cn1ccc2cc(S(=O)(=O)N3CCCCC3)ccc21)NCc1ccccc1F,16%,·,14%,-9%,-13%,-11%,·,·
CCN(C(=O)COC(=O)c1ccc2c(c1)OCO2)c1c(N)n(Cc2ccccc2)c(=O)[nH]c1=O,28%,3%,·,5%,-23%,-9%,·,·
C[C@](N)(Cc1ccc(O)c(O)c1)C(=O)O,?,?,13µM*,16µM*,0.45µM*!,20µM*,21µM*,i
COC(=O)c1cccc(-n2c(CCC(=O)O)ccc2-c2cccs2)c1,16%,-13%,4µM*,71µM*!,?,-11%[11.4 µM],21µM*,?
CCN(Cc1ccccc1)C(=O)C1CCN(S(=O)(=O)c2ccc3c(c2)OCCO3)CC1,22%,·,4%,-11%,18%,-13%,·,·
CCCCN1C(=O)/C(=C(/C#N)C(=O)N2CCCC2)c2ccccc21,1%,·,-8%,-37%,-14%[12.7 µM],-27%,·,·
CC(C)(C)OC(=O)N1CCC(c2c(C(=O)NCCCN3CCc4ccccc4C3)cnn2-c2ccccc2)CC1,-13%,·,·,1%[57.1 µM],-35%[59 µM],-30%,·,·
CCOC(=O)Nc1cccnc1Sc1ccc(Cl)cc1,2%,·,·,·,·,1%,·,·
OCc1ccc(-c2nn(Cc3ccccc3)c3ccccc23)o1,12%,-20%,4.5µM*,40µM*,21µM*,-19%,15µM*,·
COc1ccc(-c2ccc(/C=C3/C(=N)N4C=CSC4=NC3=O)o2)c([N+](=O)[O-])c1,-5%,-2%,-18%,?,?,?,·,·
Oc1ccc(NC(=S)Nc2ccc(F)cc2)cc1,45%,-8%,-12%,-18%,6%[59 µM],-7%,·,·
